Bioassay records as filed in PubChem BioAssay.
GalR3 antagonist – blocks the human galanin receptor 3 | HEK293 GalR3-CNG cAMP membrane potential fluorescence; galR3 body fused to GalR1 C-terminus | inhibition, % at 3 µM | hit rate 0.44% among 360,000 | AID 651719;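 active = inhibition above the screen-wide average plus 3 SD, cut at about 13% in these data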;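 also: forskolin and galanin both at EC90 stimulate the cells; cAMP rise reported by CNG channel membrane potential dye signal; 0% = forskolin plus galanin with DMSO and 100% = forskolin alone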
Target sequence (O60755 1-299 limits assumed): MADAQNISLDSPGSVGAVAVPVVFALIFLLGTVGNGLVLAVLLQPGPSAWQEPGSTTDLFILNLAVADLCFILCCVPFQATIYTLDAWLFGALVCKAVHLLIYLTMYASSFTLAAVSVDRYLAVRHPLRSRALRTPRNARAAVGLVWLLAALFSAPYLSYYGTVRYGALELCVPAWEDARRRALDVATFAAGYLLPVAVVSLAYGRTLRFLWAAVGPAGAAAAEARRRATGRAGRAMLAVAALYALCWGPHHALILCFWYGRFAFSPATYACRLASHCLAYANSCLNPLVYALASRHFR
Gli-Sufu antag – Gli-Sufu pathway antagonism; Sufu-KO-LIGHT fibroblasts, Gli luciferase reporter luminescence; inhibition, % at 5 µM; hit rate 0.74% among 340,000; AID 588413;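 active = inhibition above about 55%, limit read from the data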;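 also: 0% = DMSO-treated cells and 100% = wells with medium but no cells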
aDG glyco up – alpha-DG glycosylation activation; hit rate 0.22% among 360,000; activation, % at 10 µM; Pro5-aDG cells, alpha-DG glycosylation AlphaScreen (IIH6); 0% Pro5, 100% B10-LARGE cell signal;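 active = activation of at least 8% versus controls, or a plate z-score of at least 8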;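 also: Pro5 are CHO cells carrying HIG-tagged alpha-DG that lacks glycosylation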
Env fusion inh – HIV envelope-mediated fusion inhibition; HeLa-JRFL Env/CEM21 cell fusion, luciferase; inhibition, % at 12.3 µM; hit rate 1.1% among 360,000; AID 651610;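 active = mean replicate inhibition score of at least 50 and every replicate individually at or above 50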;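 also: 0% = plate neutral controls and 100% = maraviroc near 300 nM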
NR2F2 inh – blocks human COUP-TFII nuclear receptor | hit rate 0.7% among 370,000 | HEK293T NGFI-A luciferase reporter, luminescence | inhibition, % at 8.6 µM;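 active = inhibition above a per-plate cutoff, mean inhibition of test wells between control levels plus 3 SD, cut at about 38% in these data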;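 also: cells cotransfected with COUP-TFII expression vector driving the NGFI-A reporter; 0% = median of COUP-TF2 test wells and 100% = reporter-only cells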
Target sequence (P24468 whole entry, looked up): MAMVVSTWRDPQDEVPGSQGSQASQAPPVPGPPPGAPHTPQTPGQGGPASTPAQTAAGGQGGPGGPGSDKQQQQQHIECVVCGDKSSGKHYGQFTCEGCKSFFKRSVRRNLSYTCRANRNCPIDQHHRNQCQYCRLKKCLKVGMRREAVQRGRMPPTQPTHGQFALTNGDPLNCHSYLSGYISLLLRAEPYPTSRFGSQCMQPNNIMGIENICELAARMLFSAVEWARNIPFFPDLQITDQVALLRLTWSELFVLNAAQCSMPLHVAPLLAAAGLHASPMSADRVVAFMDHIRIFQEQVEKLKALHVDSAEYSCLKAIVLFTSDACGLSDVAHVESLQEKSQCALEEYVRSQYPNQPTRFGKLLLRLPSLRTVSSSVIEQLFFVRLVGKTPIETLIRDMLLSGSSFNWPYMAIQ
VP16 Luc counter – VP16 inhibition counter-screen for COUP-TFII | HEK293 Gal4-VP16 luciferase reporter, luminescence | inhibition, % at 8.5 µM | shares compounds with NR2F2 inh | AID 687007 | hit rate 25% among 2,500; in the data active = inhibition above about 13%
COUP-TFII conf – confirmation of human COUP-TFII (NR2F2) inhibitors; shares compounds with NR2F2 inh; HEK293 NGFI-A luciferase reporter, luminescence; inhibition, % at 8.5 µM; hit rate 45% among 2,500;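 active = mean inhibition over three repeats above a set limit taken from the earlier primary screen, cut at about 38% in these data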;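 also: 100% = cells given the luciferase reporter alone without the COUP-TF2 vector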
* marks the source's active call; other numbers are inactive results; ? = inconclusive; nt = no result shown; ! = not confirmed by another sample; [ ] = remark or other dose. Most compounds without a hit are left out; they make up all but 2.1% or so of the library.

SMILES	GalR3 antagonist	Gli-Sufu antag	aDG glyco up	Env fusion inh	NR2F2 inh	VP16 Luc counter	COUP-TFII conf
C[C@@H]1CN([C@@H](C)CO)C(=O)c2cc(NC(=O)NC3CCCCC3)ccc2O[C@@H](C)CCCCO[C@@H]1CN(C)S(=O)(=O)c1ccc(Cl)cc1	nt	nt	nt	-64.4[16.7 µM]	nt	nt	nt
Cc1ccccc1NC(=O)NCCc1ccc(Cl)cc1	-1.5	-8.0	0.0	-0.7	18.8	nt	nt
C[C@@H]1CN([C@H](C)CO)C(=O)c2cc(C#CC3(O)CCCC3)cnc2O[C@H]1CN(C)C(=O)Cc1cccnc1	nt	nt	nt	6.9[16.7 µM]	nt	nt	nt
CC(C)(C)C(=O)NCCCc1nc2ccccc2n1CCCOc1ccc(Cl)cc1	-1.6	4.1	0.6	nt	60.4*	0.5	21.9
C[C@@H]1CCCCO[C@H](CN(C)C(=O)Nc2ccc3c(c2)OCO3)[C@H](C)CN([C@@H](C)CO)C(=O)c2cc(NS(=O)(=O)c3cn(C)cn3)ccc2O1	nt	nt	nt	1.0[16.7 µM]	nt	nt	nt
Oc1ccc(CCNc2ncnc3ccc(Cl)cc23)cc1	-4.7	61.0*	1.9	-1.5	80.0*	6.9	64.4*
Cc1nc(C)c(-c2ccc(SCC(=O)Nc3cccc(Cl)c3)nn2)s1	0.0	4.5	1.0	34.5	53.1*	-10.2	19.5
O=C(NC1CCCCN(Cc2cccc(C(F)(F)F)c2)C1=O)c1ccc(COc2ccccc2)cc1 (configuration not stated)	nt	nt	nt	nt	65.9*	10.4	61.7*
O=C1/C(=C\c2ccccc2)CCC/C1=C/c1ccccc1	-4.0	0.5	0.1	41.9	2.1	nt	nt
C[C@@H]1CN([C@H](C)CO)C(=O)Cc2cc(NS(=O)(=O)c3cn(C)cn3)ccc2O[C@H]1CN(C)S(=O)(=O)c1cccs1	nt	nt	nt	9.9[16.7 µM]	nt	nt	nt
CCCCCCn1ccc(=N)cc1	1.9	5.2	0.3	nt	76.4*	4.2	49.6*
Cc1ccc(S(=O)(=O)Nc2ccc3c(c2)C(=O)N([C@@H](C)CO)C[C@@H](C)[C@H](CN(C)S(C)(=O)=O)OCCCC[C@@H](C)O3)cc1	nt	nt	nt	-0.1[16.7 µM]	nt	nt	nt
Cc1cc(C)c2nc(N(CCCN(C)C)C(=O)C3=COCCO3)sc2c1	-6.2	21.9	2.5	3.4	-4.0	nt	nt
O=S(=O)(/C(=C/c1ccc(C(F)(F)F)cc1)c1nc2ccccc2[nH]1)c1ccccc1	0.1	-18.0	-0.6	-127.0	48.9*	66.7*	62.3*
CC(C)c1ccc(/C=C(\c2nc3ccccc3[nH]2)S(=O)(=O)c2ccccc2)cc1	0.6	-22.1	-0.8	-447.1	40.3*	30.7*	27.1
Cc1noc(C)c1NC(=O)N(C)C[C@@H]1OCCCC[C@@H](C)Oc2ccc(NC(=O)Nc3ccccc3)cc2C(=O)N([C@H](C)CO)C[C@@H]1C	nt	nt	nt	18.7[16.7 µM]	nt	nt	nt
CC(=O)Nc1ccc2c(c1)C(=O)N(C)[C@H]1CC[C@H](CC(=O)NC3CCCCC3)O[C@H]1CO2	nt	nt	nt	6.7[16.7 µM]	nt	nt	nt
Cc1ccc(S(=O)(=O)N2CCCCC2)cc1NC(=O)c1ccc2c(=O)n3c(nc2c1)CCCCC3	-5.2	nt	nt	7.9	43.2*	-2.8	14.4
Cn1nc(C(C)(C)C)cc1C(=O)N1CCCCC1c1cc(C(=O)NCc2ccc(F)cc2)no1 (configuration not stated)	-7.4	nt	1.5	23.7	38.5*	2.7	16.8
C[C@@H]1CCCCO[C@H](CN(C)C(=O)C2CCCCC2)[C@@H](C)CN([C@@H](C)CO)C(=O)c2cc(NC(=O)CCCN(C)C)ccc2O1	nt	nt	nt	12.2[16.7 µM]	nt	nt	nt
CCOC(=O)/C=C1/N(C)c2ccccc2C1(C)C	-6.7	-3.3	0.1	14.7	1.5	nt	nt
O=C(c1ccccc1F)N1CCN(S(=O)(=O)c2ccc3c(c2)OCCO3)CC1	2.2	-4.3	-0.1	38.7	42.5*	-13.4	13.1
CC(C)(C)c1ccc(-c2noc(CCC(=O)Nc3cccnc3)n2)cc1	-9.9	70.6*	-0.1	40.7	77.8*	58.6*	76.6*
Cc1noc(C)c1NC(=O)Nc1ccc2c(c1)C(=O)N([C@H](C)CO)C[C@H](C)[C@H](CN(C)Cc1ccc(Cl)c(Cl)c1)OCCCC[C@@H](C)O2	nt	nt	nt	8.6[16.7 µM]	nt	nt	nt
C=CCn1c(C)c(/C=C/c2cc[n+](C)cc2)c2ccccc21	7.8	44.6	-0.1	17.4	56.2*	7.1	33.8
SMILES	GalR3 antagonist	Gli-Sufu antag	aDG glyco up	Env fusion inh	NR2F2 inh	VP16 Luc counter	COUP-TFII conf
O=S1(=O)CC(N2CCN(Cc3ccccc3F)CC2)CN1Cc1cn(Cc2ccc(C(F)(F)F)cc2)nn1 (configuration not stated)	-6.9	nt	0.2	-20.4	60.4*	-5.7	13.6
COCC(C)n1c(C)cc(C(=O)COC(=O)c2cccn2C)c1C (configuration not stated)	-4.5	36.7	0.6	-2.0	57.4*	-42.0	50.0*
COc1ccc(CCNC(=O)C(C)n2nc(C)c3c(C)n(-c4ccc(C)cc4)nc3c2=O)c(OC)c1 (configuration not stated)	-9.5	-10.4	0.2	8.6	61.2*	4.0	61.8*
Cn1c(=O)c2[nH]c(CCCCCCCc3nc4ccccc4[nH]3)nc2n(C)c1=O	-6.9	19.4	1.3	6.7	54.6*	1.4	27.1
CC(Oc1ccc(Cl)cc1)C(=O)/C=C/N(C)C (configuration not stated)	-4.7	5.6	-0.2	-49.1	6.3	nt	nt
CCN(CC)S(=O)(=O)c1cc(NC(=O)c2ccc3c(c2)NC(=O)C(C)S3)ccc1C (configuration not stated)	-1.1	3.7	0.5	0.5	60.6*	9.0	47.2*
CC1CNCCN1S(=O)(=O)c1cccc2cnccc12 (configuration not stated)	-3.6	12.0	0.1	-7.2	41.3*!	2.9	10.7
COc1ccccc1-c1nc(SCC(=O)Nc2ccccc2)n[nH]1	-4.4	2.7	2.7	-2.1	7.1	nt	nt
CCCNC1=C(N(C(C)=O)c2cccc(F)c2)C(=O)c2ccccc2C1=O	-4.0	84.9*	2.0	78.1*	57.1*	12.4	-2.1
CCCCCCCCCCCCCCCC[n+]1cccc2ccccc21	-3.0	88.7*	0.0	74.2*	54.2*	15.4*	63.2*
NC1=C(Br)C(=O)c2ncccc2C1=O	-2.6	85.3*	0.6	?	81.2*	91.8*	93.2*
CC(C)(C)c1ccc(C(=O)Nc2ccc(CC(=O)O)cc2)o1	-6.5	52.7	-0.2	84.7*	94.7*	84.3*	90.5*
C[C@H](CO)N1C[C@H](C)[C@@H](CN(C)Cc2ccc(C(F)(F)F)cc2)OCCCC[C@H](C)Oc2ccc(NC(=O)c3ccccc3)cc2C1=O	nt	nt	nt	2.8[16.7 µM]	nt	nt	nt
C[C@@H]1CN([C@@H](C)CO)C(=O)c2cc(NS(=O)(=O)c3ccc(F)cc3)ccc2O[C@@H](C)CCCCO[C@@H]1CN(C)S(=O)(=O)c1cccs1	nt	nt	nt	14.8[16.7 µM]	nt	nt	nt
COc1cc2c(cc1OC)C(=O)N1[C@H]3c4cc(C)ccc4OC[C@@H]3[C@H](c3ccccc3)[C@]1(C)C(=O)N2	1.4	2.8	0.2	-43.4	-1.4	nt	nt
C/C(=N\NC(=O)c1ccn(C)n1)c1ccc(NC(=O)C2CCCC2)cc1	-7.4	1.5	-0.2	1.1	-40.6	nt	nt
C[C@H](CO)N1C[C@H](C)[C@@H](CN(C)Cc2ccccc2F)Oc2cc(C#CCN(C)C)ccc2S1(=O)=O	nt	nt	nt	-6.8[16.7 µM]	nt	nt	nt
CN(CC1CCCO1)S(=O)(=O)c1ccc(C(=O)Nc2nc3cc4c(cc3s2)OCO4)cc1 (configuration not stated)	nt	0.3	0.0	56.7*	38.5*	0.2	78.4*
